Measured values from PubChem BioAssay AID1159580 (chemical genetic matrix, 2015).
Among all 5,500 compounds or so, about 2,000 (36%) were called active. About 18% were inconclusive and are not listed. This is one part of the list. A number with no mark means an inactive call. No stated cut-off is given here; in the data, active means normalized growth mostly below about 0.91 (no sharp cut-off); inconclusive means no clear call, values can overlap the other calls; inactive means mostly above about 0.92.

Assay: chemical genetic growth profiling, strain panel (AID 1159580);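 further: tested at 20 µM; growth read once vehicle control cultures reached saturation at 30 °C; 1 = growth at the plate median or of vehicle wells; lower values mean less growth of the strain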
Conditions: S. cerevisiae deletion strains, growth OD
[1] = locus YAL040C, strain CLN3, hits give low values
[2] = locus YCL061C, strain MRC1 (second series), hits give low values
[3] = locus YDR150W, strain NUM1, hits give low values
[4] = locus YDR363W, strain ESC2, hits give low values
[5] = locus YER002W, strain NOP16, hits give low values
[6] = locus YJR075W, strain HOC1, hits give low values
[7] = locus YMR307W, strain GAS1, hits give low values
[8] = locus YNL175C, strain NOP13, hits give low values
[9] = locus YNL197C, strain WHI3, hits give low values
[10] = locus YNL224C, strain SQS1, hits give low values
[11] = locus YOR083W, strain WHI5 (second series), hits give low values
[12] = locus YPL055C, strain LGE1, hits give low values
[13] = locus YAL013W, strain DEP1, hits give low values
[14] = locus YMR263W, strain SAP30, hits give low values
[15] = locus YPL241C, strain CIN2, hits give low values
[16] = locus YDL101C, strain DUN1, hits give low values
[17] = locus YHR030C, strain SLT2, hits give low values

C=CCN1CC[C@]23c4c5ccc(O)c4O[C@@H]2/C(=N\N=C2\CC[C@@]4(O)C6Cc7ccc(O)c8c7[C@@]4(CCN6CC=C)[C@@H]2O8)CC[C@@]3(O)C1C5
normalized growth [1]: 1.01
normalized growth [2]: 1
normalized growth [3]: 1
normalized growth [4]: 1.01
normalized growth [5]: 1
normalized growth [6]: 1
normalized growth [7]: 1.01
normalized growth [8]: 0.988
normalized growth [9]: 1.02
normalized growth [10]: 1.01
normalized growth [11]: 1.02
normalized growth [12]: 0.982

CC[C@H]1CN2CCc3cc(OC)c(OC)cc3[C@@H]2C[C@@H]1C[C@H]1NCCc2cc(OC)c(OC)cc21
normalized growth [13]: 1.01
normalized growth [1]: 0.999
normalized growth [2]: 0.995
normalized growth [4]: 0.999
normalized growth [5]: 1
normalized growth (locus YGR229C, strain SMI1, hits give low values): 0.994
normalized growth [14]: 1.01
normalized growth [7]: 1.01
normalized growth (locus YNL128W, strain TEP1, hits give low values): 0.999
normalized growth [8]: 1.03
normalized growth [9]: 1.02
normalized growth [10]: 1.02
normalized growth [11]: 1.02
normalized growth [12]: 1.02
normalized growth [15]: 1

O=C(Nc1cc(C(F)(F)F)cc(C(F)(F)F)c1)C(Sc1ccccn1)c1ccccc1 (centres undefined)
normalized growth [13]: 0.998
normalized growth (locus YBR229C, strain ROT2, hits give low values): 0.983
normalized growth [16]: 0.987
normalized growth (locus YDL134C, strain PPH21, hits give low values): 0.979
normalized growth [3]: 1
normalized growth (locus YEL061C, strain CIN8, hits give low values): 0.988
normalized growth (locus YGR078C, strain PAC10, hits give low values): 0.989
normalized growth [17]: 0.982
normalized growth (locus YHR087W, strain rtc3, hits give low values): 0.973
normalized growth (locus YJR043C, strain POL32, hits give low values): 0.995
normalized growth [6]: 1.01
normalized growth (locus YLR039C, strain RIC1, hits give low values): 0.944
normalized growth (locus YLR058C, strain SHM2 (second series), hits give low values): 0.978
normalized growth (locus YLR085C, strain ARP6, hits give low values): 1.02
normalized growth (locus YLR262C, strain YPT6, hits give low values): 0.962
normalized growth (locus YML094W, strain GIM5, hits give low values): 0.953
normalized growth (locus YMR219W, strain ESC1, hits give low values): 0.99
normalized growth [14]: 1.03
normalized growth (locus YNL153C, strain GIM3, hits give low values): 1.01
normalized growth (locus YNL298W, strain CLA4 (second series), hits give low values): 1.01
normalized growth (locus YNL322C, strain KRE1, hits give low values): 0.991
normalized growth (locus YNR030W, strain Alg12, hits give low values): 0.997
normalized growth (locus YOL006C, strain TOP1, hits give low values): 0.997
normalized growth [12]: 1.03
normalized growth [15]: 0.98
normalized growth (locus YPR135W, strain CTF4, hits give low values): 0.959

O=C(Nc1ccccn1)c1cc(-c2ccccc2)c(C(F)(F)F)s1
normalized growth (locus YAR019C, strain CDC15, hits give low values): 0.954
normalized growth (locus YBL105C, strain PKC1, hits give low values): 0.94
normalized growth (locus YBR135W, strain CKS1, hits give low values): 0.947
normalized growth (locus YBR136W, strain MEC1, hits give low values): 0.953
normalized growth (locus YBR160W, strain CDC28, hits give low values): 0.939
normalized growth (locus YDL017W, strain CDC7, hits give low values): 0.945
normalized growth (locus YDL028C, strain MPS1, hits give low values): 0.95
normalized growth [16]: 0.944
normalized growth (locus YDL108W, strain KIN28, hits give low values): 0.962
normalized growth (locus YDL132W, strain cdc53, hits give low values): 0.942
normalized growth (locus YDL214C, strain PRR2, hits give low values): 0.897
normalized growth (locus YDR052C, strain DBF4, hits give low values): 0.955
normalized growth (locus YDR054C, strain cdc34, hits give low values): 0.947
normalized growth (locus YDR226W, strain ADK1, hits give low values): 0.965
normalized growth (locus YDR477W, strain SNF1, hits give low values): 0.969
normalized growth (locus YER123W, strain YCK3, hits give low values): 0.967
normalized growth (locus YER133W, strain GLC7, hits give low values): 0.961
normalized growth (locus YFL009W, strain cdc4, hits give low values): 0.955
normalized growth (locus YFL029C, strain CAK1, hits give low values): 0.939
normalized growth (locus YFR003C, strain YPI1, hits give low values): 0.95
normalized growth (locus YFR019W, strain FAB1, hits give low values): 0.953
normalized growth (locus YFR028C, strain CDC14, hits give low values): 0.959
normalized growth (locus YGR040W, strain KSS1, hits give low values): 0.96
normalized growth (locus YGR052W, strain FMP48, hits give low values): 0.971
normalized growth (locus YGR092W, strain DBF2, hits give low values): 0.902
normalized growth [17]: 0.816 (active)
normalized growth (locus YHR079C, strain IRE1, hits give low values): 0.877
normalized growth (locus YHR082C, strain KSP1, hits give low values): 0.918
normalized growth (locus YHR205W, strain SCH9, hits give low values): 0.836
normalized growth (locus YIL147C, strain SLN1, hits give low values): 0.949
normalized growth (locus YJL095W, strain BCK1, hits give low values): 0.916
normalized growth (locus YJL128C, strain PBS2, hits give low values): 0.909
normalized growth (locus YJL157C, strain FAR1, hits give low values): 0.948
normalized growth (locus YJR016C, strain ILV3, hits give low values): 0.951
normalized growth (locus YJR066W, strain TOR1 (second series), hits give low values): 1
normalized growth (locus YJR066W, strain TOR1, hits give low values): 0.897
normalized growth (locus YKL048C, strain ELM1, hits give low values): 0.948
normalized growth (locus YKL067W, strain YNK1, hits give low values): 0.928
normalized growth (locus YKL101W, strain HSL1, hits give low values): 0.929
normalized growth (locus YKL193C, strain SDS22, hits give low values): 0.929
normalized growth (locus YKL203C, strain TOR2, hits give low values): 1.01
normalized growth (locus YLR113W, strain HOG1, hits give low values): 0.77 (active)
normalized growth (locus YLR133W, strain CKI1, hits give low values): 0.941
normalized growth (locus YLR403W, strain SFP1, hits give low values): 0.97
normalized growth (locus YML070W, strain DAK1, hits give low values): 0.924
normalized growth (locus YMR001C, strain CDC5, hits give low values): 0.921
normalized growth (locus YMR205C, strain PFK2 (second series), hits give low values): 0.934
normalized growth (locus YMR277W, strain FCP1, hits give low values): 0.928
normalized growth (locus YNL006W, strain LST8, hits give low values): 0.94
normalized growth (locus YNL020C, strain ARK1, hits give low values): 0.931
normalized growth (locus YNL161W, strain CBK1, hits give low values): 0.934
normalized growth (locus YNL183C, strain NPR1, hits give low values): 0.887
normalized growth (locus YNL207W, strain RIO2, hits give low values): 0.935
normalized growth (locus YNL222W, strain SSU72, hits give low values): 0.941
normalized growth (locus YNL307C, strain MCK1 (second series), hits give low values): 0.897
normalized growth (locus YOL078W, strain AVO1, hits give low values): 0.934
normalized growth (locus YOL136C, strain PFK27, hits give low values): 0.893
normalized growth (locus YOR061W, strain CKA2, hits give low values): 0.95
normalized growth (locus YOR119C, strain RIO1, hits give low values): 0.945
normalized growth (locus YOR231W, strain MKK1, hits give low values): 0.876
normalized growth (locus YOR329C, strain SCD5, hits give low values): 0.935
normalized growth (locus YPL031C, strain PHO85, hits give low values): 0.954
normalized growth (locus YPL153C, strain RAD53, hits give low values): 0.963
normalized growth (locus YPL204W, strain HRR25, hits give low values): 0.945
normalized growth (locus YPL209C, strain IPL1, hits give low values): 0.938
normalized growth (locus YPL256C, strain CLN2, hits give low values): 0.806 (active)
normalized growth (locus YPR025C, strain CCL1, hits give low values): 0.942
normalized growth (locus YPR106W, strain ISR1, hits give low values): 0.936
normalized growth (locus YPR111W, strain DBF20, hits give low values): 0.975
normalized growth (strain NNK1, hits give low values): 0.919
normalized growth (strain TSCII, hits give low values): 0.938
